Results reported in publication PMC7862700, “An all-to-all approach to the identification of sequence-specific readers for epigenetic DNA modifications on cytosine”.

Assays:
Assay in all cases: DAPPL (digital affinity profiling via proximity ligation, sequencing); 10 mM Tris-HCl pH 7.5, 50 mM NaCl, 1 mM DTT, 4% glycerol, room temperature, 30 min; GST-TFs on glutathione beads, 16-mer random dsDNA library, 0.1% formaldehyde crosslink after washing; high values mean tight binding
[1] = molecular target: T1, FLI1 (Homo sapiens, UniProt Q01543 1-452); details: protein: recombinant; tags: N-terminal GST; dsDNA, one strand shown
T1 sequence: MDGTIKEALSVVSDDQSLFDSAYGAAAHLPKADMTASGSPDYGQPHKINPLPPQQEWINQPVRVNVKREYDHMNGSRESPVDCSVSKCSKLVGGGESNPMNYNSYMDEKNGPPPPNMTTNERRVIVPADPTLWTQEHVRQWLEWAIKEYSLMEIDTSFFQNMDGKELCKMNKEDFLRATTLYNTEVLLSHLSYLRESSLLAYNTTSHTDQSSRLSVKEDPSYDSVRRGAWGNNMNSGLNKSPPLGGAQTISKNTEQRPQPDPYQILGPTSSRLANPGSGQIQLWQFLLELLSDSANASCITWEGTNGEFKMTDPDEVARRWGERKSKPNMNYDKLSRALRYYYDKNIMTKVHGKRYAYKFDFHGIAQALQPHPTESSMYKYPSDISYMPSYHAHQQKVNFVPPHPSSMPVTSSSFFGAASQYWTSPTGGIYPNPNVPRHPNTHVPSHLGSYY
Outline: (§1)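 The binding signal reported is, for every hexamer, its read frequency for a factor over its read frequency for the tag-only sample. Reads came from pools of yeast-expressed, GST-fused human transcription factors on glutathione beads, barcoded with DNA and mixed with that sample, which were incubated with 200 nmole of a random double-stranded 16-mer DNA library in Tris/NaCl/DTT/glycerol buffer at room temperature for 30 min. After washing, the pools were crosslinked with 0.1% formaldehyde, proximity-ligated with BsaI/T4 ligase for 1 h at 37 °C, PCR-amplified and sequenced on an Illumina NextSeq500.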

[2] = molecular target: T2, ELK1 (Homo sapiens, UniProt P19419 1-428); details: protein: recombinant; tags: N-terminal GST; dsDNA, one strand shown
T2 sequence: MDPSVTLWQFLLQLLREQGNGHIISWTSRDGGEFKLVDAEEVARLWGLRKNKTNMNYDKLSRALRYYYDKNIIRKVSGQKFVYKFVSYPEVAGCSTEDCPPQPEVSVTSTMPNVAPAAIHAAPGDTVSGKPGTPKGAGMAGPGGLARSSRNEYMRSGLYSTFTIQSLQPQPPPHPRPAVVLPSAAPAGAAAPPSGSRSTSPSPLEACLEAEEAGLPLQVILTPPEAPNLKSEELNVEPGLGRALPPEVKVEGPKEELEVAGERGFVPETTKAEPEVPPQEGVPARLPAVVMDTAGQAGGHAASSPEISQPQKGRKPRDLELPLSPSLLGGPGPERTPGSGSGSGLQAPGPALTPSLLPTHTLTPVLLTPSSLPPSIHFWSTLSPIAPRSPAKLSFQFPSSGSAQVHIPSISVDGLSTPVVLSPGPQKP
Outline: as §1

[3] = molecular target: T3, GABPA (Homo sapiens, UniProt Q06546 1-454); details: protein: recombinant; tags: N-terminal GST; dsDNA, one strand shown
T3 sequence: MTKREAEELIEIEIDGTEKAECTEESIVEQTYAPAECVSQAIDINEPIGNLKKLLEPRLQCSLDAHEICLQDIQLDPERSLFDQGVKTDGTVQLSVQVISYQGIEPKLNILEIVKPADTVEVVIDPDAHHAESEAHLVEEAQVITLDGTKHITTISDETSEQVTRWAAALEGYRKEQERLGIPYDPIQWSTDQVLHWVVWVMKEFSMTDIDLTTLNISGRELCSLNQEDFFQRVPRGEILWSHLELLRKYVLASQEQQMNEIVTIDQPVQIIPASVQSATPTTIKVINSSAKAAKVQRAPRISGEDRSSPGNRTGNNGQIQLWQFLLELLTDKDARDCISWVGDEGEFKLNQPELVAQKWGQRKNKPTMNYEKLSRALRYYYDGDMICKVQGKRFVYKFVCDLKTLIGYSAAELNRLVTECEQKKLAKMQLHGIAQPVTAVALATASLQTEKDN
Outline: as §1

[4] = molecular target: T4, ERG (Homo sapiens, UniProt P11308 1-479); details: protein: recombinant; tags: N-terminal GST; dsDNA, one strand shown
T4 sequence: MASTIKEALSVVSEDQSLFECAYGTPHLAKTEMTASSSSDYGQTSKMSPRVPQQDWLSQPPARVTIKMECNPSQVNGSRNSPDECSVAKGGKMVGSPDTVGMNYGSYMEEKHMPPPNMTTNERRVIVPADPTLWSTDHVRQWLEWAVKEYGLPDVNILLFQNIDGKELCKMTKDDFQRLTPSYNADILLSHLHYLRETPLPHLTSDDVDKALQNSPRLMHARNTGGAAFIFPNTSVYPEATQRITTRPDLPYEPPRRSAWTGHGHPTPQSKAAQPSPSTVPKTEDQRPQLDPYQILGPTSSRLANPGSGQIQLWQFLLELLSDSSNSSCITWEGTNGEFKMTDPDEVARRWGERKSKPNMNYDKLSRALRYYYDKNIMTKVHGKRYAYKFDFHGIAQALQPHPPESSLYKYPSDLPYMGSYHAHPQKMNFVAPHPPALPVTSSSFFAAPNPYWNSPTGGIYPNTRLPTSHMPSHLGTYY
Outline: as §1

[5] = molecular target: ELF1 (Homo sapiens, UniProt P32519 1-619); details: protein: recombinant; tags: N-terminal GST; dsDNA, one strand shown
Sequence of ELF1 (P32519 whole entry): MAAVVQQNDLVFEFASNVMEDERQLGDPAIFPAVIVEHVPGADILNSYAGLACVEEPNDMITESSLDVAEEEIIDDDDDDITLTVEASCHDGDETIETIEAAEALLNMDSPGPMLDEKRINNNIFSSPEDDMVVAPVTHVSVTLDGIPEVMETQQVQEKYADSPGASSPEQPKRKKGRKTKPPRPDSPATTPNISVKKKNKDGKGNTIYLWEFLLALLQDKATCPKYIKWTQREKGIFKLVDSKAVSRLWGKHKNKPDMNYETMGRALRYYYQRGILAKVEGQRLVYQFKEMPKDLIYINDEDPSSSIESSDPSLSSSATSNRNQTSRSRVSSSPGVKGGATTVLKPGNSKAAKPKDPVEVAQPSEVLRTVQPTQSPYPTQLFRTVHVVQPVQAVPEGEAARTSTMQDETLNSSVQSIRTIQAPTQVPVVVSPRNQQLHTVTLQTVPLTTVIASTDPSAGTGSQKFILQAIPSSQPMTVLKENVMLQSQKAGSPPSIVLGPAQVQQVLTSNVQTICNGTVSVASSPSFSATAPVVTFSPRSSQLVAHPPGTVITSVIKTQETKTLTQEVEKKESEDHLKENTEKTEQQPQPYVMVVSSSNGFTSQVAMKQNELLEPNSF
Outline: as §1

[6] = molecular target: T5, EHF (Homo sapiens, UniProt Q9NZC4 1-300); details: protein: recombinant; tags: N-terminal GST; dsDNA, one strand shown
T5 sequence: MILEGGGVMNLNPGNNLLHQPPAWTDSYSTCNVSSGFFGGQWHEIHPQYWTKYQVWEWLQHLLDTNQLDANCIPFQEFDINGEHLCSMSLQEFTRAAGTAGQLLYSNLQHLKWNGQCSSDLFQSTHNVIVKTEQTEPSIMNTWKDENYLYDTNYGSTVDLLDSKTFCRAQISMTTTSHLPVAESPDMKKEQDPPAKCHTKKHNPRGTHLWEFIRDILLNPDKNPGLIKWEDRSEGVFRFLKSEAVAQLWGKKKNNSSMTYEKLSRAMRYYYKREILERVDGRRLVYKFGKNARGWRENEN
Outline: as §1

[7] = molecular target: SPI1 (Homo sapiens, UniProt P17947 1-270); details: protein: recombinant; tags: N-terminal GST; dsDNA, one strand shown
Outline: as §1

[8] = molecular target: SPIB (Homo sapiens, UniProt Q01892 1-262); details: protein: recombinant; tags: N-terminal GST; dsDNA, one strand shown
Sequence of SPIB (Q01892 whole entry): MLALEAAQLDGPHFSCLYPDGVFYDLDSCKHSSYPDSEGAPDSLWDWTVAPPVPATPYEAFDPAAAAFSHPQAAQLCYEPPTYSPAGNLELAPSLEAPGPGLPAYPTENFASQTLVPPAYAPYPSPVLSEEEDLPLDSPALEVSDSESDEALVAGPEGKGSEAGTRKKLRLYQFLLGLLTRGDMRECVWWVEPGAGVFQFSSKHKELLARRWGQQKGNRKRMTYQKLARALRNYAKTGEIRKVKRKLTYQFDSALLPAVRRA
Outline: as §1

[9] = molecular target: T6, ELK3 (Homo sapiens, UniProt P41970 1-407); details: protein: recombinant; tags: N-terminal GST; dsDNA, one strand shown
T6 sequence: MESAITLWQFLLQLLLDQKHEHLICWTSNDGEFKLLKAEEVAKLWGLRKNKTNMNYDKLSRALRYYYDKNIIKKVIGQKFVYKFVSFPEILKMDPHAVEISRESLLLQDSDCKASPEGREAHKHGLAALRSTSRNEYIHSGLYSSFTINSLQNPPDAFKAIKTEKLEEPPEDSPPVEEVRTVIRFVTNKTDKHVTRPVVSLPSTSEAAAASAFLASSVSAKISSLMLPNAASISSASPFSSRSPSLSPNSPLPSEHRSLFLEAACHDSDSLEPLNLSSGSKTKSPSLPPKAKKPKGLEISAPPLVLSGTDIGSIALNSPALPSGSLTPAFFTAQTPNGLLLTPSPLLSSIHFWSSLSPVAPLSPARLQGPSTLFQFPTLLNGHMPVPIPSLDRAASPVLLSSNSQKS
Outline: as §1

[10] = molecular target: T7, FEV (Homo sapiens, UniProt Q99581 1-238); details: protein: recombinant; tags: N-terminal GST; dsDNA, one strand shown
T7 sequence: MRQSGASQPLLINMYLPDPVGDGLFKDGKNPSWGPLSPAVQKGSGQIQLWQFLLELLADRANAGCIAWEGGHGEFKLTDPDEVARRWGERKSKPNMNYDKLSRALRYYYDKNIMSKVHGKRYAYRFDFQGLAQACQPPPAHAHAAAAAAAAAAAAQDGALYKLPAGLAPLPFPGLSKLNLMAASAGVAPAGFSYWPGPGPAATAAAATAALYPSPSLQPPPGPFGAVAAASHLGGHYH
Outline: as §1

[11] = molecular target: ETV5 (Homo sapiens, UniProt P41161 1-510); details: protein: recombinant; tags: N-terminal GST; dsDNA, one strand shown
Sequence of ETV5 (P41161 whole entry): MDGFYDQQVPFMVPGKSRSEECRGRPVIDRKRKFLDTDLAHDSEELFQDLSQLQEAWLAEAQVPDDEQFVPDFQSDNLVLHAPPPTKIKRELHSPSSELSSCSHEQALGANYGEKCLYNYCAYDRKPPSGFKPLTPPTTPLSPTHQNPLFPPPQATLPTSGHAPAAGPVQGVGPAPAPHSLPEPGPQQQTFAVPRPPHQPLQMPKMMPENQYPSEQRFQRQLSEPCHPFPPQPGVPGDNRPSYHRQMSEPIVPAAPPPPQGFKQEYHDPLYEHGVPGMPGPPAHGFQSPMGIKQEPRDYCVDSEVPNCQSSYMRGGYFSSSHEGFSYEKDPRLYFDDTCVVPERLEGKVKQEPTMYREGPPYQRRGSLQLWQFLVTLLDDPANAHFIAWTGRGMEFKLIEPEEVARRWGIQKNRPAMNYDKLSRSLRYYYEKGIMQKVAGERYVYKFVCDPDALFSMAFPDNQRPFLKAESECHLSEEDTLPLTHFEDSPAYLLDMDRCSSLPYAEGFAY
Outline: as §1

[12] = molecular target: HSF1 (Homo sapiens, UniProt Q00613 1-529); details: protein: recombinant; tags: N-terminal GST; chain copies: 3; dsDNA, one strand shown
Sequence of HSF1 (Q00613 whole entry): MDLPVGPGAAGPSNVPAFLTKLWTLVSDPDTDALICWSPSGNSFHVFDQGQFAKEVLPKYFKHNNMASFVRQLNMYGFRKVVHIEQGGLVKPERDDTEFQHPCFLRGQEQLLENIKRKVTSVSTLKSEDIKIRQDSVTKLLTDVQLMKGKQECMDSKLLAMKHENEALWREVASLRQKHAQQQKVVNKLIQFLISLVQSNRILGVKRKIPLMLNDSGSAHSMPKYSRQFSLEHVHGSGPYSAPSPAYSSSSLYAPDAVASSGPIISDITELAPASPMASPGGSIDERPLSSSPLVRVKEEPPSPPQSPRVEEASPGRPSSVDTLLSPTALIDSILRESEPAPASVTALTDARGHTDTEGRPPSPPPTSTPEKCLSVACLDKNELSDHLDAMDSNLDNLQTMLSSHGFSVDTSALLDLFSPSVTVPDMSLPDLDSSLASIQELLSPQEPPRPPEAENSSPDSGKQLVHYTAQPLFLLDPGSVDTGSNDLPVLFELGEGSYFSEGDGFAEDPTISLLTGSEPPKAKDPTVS
Outline: as §1

[13] = molecular target: T8, SPIC (Homo sapiens, UniProt Q8N5J4 1-248); details: protein: recombinant; tags: N-terminal GST; dsDNA, one strand shown
T8 sequence: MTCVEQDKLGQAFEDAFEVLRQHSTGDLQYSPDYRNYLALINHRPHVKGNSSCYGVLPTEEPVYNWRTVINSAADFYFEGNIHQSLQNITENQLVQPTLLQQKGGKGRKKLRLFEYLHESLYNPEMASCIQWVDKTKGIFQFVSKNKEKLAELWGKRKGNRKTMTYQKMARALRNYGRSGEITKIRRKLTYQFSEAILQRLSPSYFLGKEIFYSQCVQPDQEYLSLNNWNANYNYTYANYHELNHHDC
Outline: as §1

[14] = molecular target: ELF4 (Homo sapiens, UniProt Q99607 1-663); details: protein: recombinant; tags: N-terminal GST; dsDNA, one strand shown
Sequence of ELF4 (Q99607 whole entry): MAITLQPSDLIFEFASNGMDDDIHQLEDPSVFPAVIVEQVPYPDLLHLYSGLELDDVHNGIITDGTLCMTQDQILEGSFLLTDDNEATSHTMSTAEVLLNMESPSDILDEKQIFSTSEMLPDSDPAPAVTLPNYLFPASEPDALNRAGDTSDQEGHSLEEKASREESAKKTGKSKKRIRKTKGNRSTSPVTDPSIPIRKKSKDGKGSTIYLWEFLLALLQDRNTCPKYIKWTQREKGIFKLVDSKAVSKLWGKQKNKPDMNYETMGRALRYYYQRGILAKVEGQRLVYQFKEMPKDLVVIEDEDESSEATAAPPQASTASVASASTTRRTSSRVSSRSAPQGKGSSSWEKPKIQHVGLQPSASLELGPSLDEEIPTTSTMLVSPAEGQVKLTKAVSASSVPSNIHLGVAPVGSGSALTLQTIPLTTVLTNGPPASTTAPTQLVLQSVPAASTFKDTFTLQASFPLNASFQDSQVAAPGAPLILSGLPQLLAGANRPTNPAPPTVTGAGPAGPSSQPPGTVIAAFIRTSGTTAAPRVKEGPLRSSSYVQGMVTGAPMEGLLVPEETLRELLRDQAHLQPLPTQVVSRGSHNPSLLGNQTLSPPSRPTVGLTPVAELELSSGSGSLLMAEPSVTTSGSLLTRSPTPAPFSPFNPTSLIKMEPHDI
Outline: as §1

[15] = molecular target: T9, ELK4 (Homo sapiens, UniProt P28324-2 1-405); details: protein: recombinant; tags: N-terminal GST; dsDNA, one strand shown
T9 sequence: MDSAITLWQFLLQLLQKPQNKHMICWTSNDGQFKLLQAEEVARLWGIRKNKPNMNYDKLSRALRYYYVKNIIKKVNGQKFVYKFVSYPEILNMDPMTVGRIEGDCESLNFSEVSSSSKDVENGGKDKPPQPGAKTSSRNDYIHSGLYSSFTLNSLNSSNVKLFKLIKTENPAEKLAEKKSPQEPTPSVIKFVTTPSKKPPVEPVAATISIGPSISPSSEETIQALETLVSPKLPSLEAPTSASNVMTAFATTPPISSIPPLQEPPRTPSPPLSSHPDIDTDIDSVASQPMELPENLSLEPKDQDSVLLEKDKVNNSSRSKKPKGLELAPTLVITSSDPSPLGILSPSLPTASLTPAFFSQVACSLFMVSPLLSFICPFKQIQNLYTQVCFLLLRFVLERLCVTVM
Outline: as §1

[16] = molecular target: T10, ELF3 (Homo sapiens, UniProt P78545 1-371); details: protein: recombinant; tags: N-terminal GST; dsDNA, one strand shown
T10 sequence: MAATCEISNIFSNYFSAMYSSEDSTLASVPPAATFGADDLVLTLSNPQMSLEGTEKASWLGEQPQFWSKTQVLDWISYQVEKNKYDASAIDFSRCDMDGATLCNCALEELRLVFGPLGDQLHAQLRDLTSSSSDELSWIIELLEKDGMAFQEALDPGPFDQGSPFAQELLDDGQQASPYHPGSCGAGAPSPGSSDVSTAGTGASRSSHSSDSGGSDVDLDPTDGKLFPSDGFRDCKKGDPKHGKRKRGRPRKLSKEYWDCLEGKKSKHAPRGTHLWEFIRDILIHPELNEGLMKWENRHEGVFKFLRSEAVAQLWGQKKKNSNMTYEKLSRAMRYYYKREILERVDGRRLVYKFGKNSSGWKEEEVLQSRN
Outline: as §1

[17] = molecular target: CRX (Homo sapiens, UniProt O43186 1-299); details: protein: recombinant; tags: N-terminal GST; dsDNA, one strand shown
Sequence of CRX (O43186 whole entry): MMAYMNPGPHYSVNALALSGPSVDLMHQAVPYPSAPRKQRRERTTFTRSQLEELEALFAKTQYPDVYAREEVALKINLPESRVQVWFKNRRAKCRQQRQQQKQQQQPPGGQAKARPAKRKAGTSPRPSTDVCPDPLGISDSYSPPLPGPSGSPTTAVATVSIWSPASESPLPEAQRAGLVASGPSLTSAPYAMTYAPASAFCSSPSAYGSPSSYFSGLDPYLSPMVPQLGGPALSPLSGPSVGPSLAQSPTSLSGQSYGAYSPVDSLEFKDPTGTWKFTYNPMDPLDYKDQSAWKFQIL
Outline: as §1

[18] = molecular target: ETV1 (Homo sapiens, UniProt P50549 1-477); details: protein: recombinant; tags: N-terminal GST; dsDNA, one strand shown
Sequence of ETV1 (P50549 whole entry): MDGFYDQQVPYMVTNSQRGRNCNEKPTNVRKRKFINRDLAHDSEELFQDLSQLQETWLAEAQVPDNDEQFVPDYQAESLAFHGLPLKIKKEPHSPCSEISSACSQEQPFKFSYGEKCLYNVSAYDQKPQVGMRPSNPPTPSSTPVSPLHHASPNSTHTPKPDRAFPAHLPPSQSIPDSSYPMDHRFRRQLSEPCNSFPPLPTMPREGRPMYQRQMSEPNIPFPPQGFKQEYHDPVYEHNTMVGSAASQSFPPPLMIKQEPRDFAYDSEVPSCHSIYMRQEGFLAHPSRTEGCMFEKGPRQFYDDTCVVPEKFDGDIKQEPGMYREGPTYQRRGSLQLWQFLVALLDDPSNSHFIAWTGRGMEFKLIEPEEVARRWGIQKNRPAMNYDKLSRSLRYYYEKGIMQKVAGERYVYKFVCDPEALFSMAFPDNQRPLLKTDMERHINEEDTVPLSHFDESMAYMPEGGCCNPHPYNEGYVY
Outline: as §1

Sequence | binding signal [1] | binding signal [2] | binding signal [3] | binding signal [4] | binding signal [5] | binding signal [6] | binding signal [7] | binding signal [8] | binding signal [9] | binding signal [10] | binding signal [11] | binding signal [12] | binding signal [13] | binding signal [14] | binding signal [15] | binding signal [16] | binding signal [17] | binding signal [18]
CTATCG | 1.13 fold enrichment (6-mer frequency, TF over GST control) | 1.14 fold enrichment (6-mer frequency, TF over GST control) | 1.05 fold enrichment (6-mer frequency, TF over GST control) | 1.09 fold enrichment (6-mer frequency, TF over GST control) | 1.11 fold enrichment (6-mer frequency, TF over GST control) | 1.07 fold enrichment (6-mer frequency, TF over GST control) | 1.13 fold enrichment (6-mer frequency, TF over GST control) | 1.11 fold enrichment (6-mer frequency, TF over GST control) | 1.08 fold enrichment (6-mer frequency, TF over GST control) | 1.01 fold enrichment (6-mer frequency, TF over GST control) | 1.06 fold enrichment (6-mer frequency, TF over GST control) | 1.17 fold enrichment (6-mer frequency, TF over GST control) | 1.04 fold enrichment (6-mer frequency, TF over GST control) | 1.15 fold enrichment (6-mer frequency, TF over GST control) | 1.09 fold enrichment (6-mer frequency, TF over GST control) | 1.22 fold enrichment (6-mer frequency, TF over GST control) | 1.08 fold enrichment (6-mer frequency, TF over GST control) | 1.13 fold enrichment (6-mer frequency, TF over GST control)
ATAAAG | 1.01 fold enrichment (6-mer frequency, TF over GST control) | 1.01 fold enrichment (6-mer frequency, TF over GST control) | 1.05 fold enrichment (6-mer frequency, TF over GST control) | 1.12 fold enrichment (6-mer frequency, TF over GST control) | 1.06 fold enrichment (6-mer frequency, TF over GST control) | 1.11 fold enrichment (6-mer frequency, TF over GST control) | 1.21 fold enrichment (6-mer frequency, TF over GST control) | 1.1 fold enrichment (6-mer frequency, TF over GST control) | 1.12 fold enrichment (6-mer frequency, TF over GST control) | 1.04 fold enrichment (6-mer frequency, TF over GST control) | 1.03 fold enrichment (6-mer frequency, TF over GST control) | 1.27 fold enrichment (6-mer frequency, TF over GST control) | 1.09 fold enrichment (6-mer frequency, TF over GST control) | 1.08 fold enrichment (6-mer frequency, TF over GST control) | 1.16 fold enrichment (6-mer frequency, TF over GST control) | 1.02 fold enrichment (6-mer frequency, TF over GST control) | 1.53 fold enrichment (6-mer frequency, TF over GST control) | 1.04 fold enrichment (6-mer frequency, TF over GST control)
